These results are taken from PubChem BioAssay (NCI).

Values joined by “and” are separate entries in the source; they are usually repeats but may differ in a detail not shown here. Equal entries are not always repeated. The panel holds about 83,000 compounds, 20% with a hit somewhere; the sample as a whole holds those more often.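 Single-dose data. Exposure time 48 hours. Values below 10 considered active.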 Active and inactive are the calls of the source.

For the assay, the system named is BT-549 breast. Kind of assay: NCI-60 one-dose screen, 48 h (100 = growth as untreated, 0 = no growth, -100 = all killed). As to conditions: 10 µM. On the procedure:
Growth inhibition of the BT-549 human tumor cell line is measured as a screen for anti-cancer activity. Cells are grown in 96 well plates and exposed to the test compound for 48 hours. Compounds are tested at a single concentration, which is 10^-5 M for most compounds. The reported endpoint is percent growth (GI% or GIPRCNT), where numbers from 0 - 100% represent growth inhibition, and numbers from -100% - 0 represent cell death. For example, a value of 40 represents 60% growth inhibition. A value of 0 means no net growth occurred over the course of the experiment. A value of -40 indicates 40% of cells at the beginning of the experiment died by the end of the experiment. A value of -100 means all cells are dead at the end of the experiment.
NCI-60 Human Tumor Cell Lines Screen was performed using the standard one-dose NCI protocol, which is described in more detail at https://dtp.cancer.gov/discovery_development/nci-60/default.htm.
Compounds with GIPRCNT values below 10 were considered active. Activity score was based on GIPRCNT using the following formula: […]
Score is 0 for GIPRCNT values of 100 or above, 50 for GIPRCNT values of 0, and 100 for GIPRCNT values of -100.
In the case of `C#CC1(O)CCC(C(C)(C)C)CC1` (stereo not given), the growth was 122% (inactive).
Under `CN(CCCl)c1ccc(/C=C/C2=[N+](C)c3ccccc3C2(C)C)cc1` stands 20.7% (inactive); under `C=C1C(=O)O[C@@H]2C[C@@H](C)[C@@H]3C=CC(=O)[C@@]3(C)[C@@H](O)[C@H]12`, -85.1% (active).
Under `COc1cc2c(cc1OC)C13CCN4CC5=CCOC6CC(=O)N2C1C6C5CC43` (stereo not given) stands 90.3% (inactive); under `COc1cc([N+](=O)[O-])c2ncccc2c1[N+](=O)[O-]`, 98.2% (inactive); under `O=S(=O)(F)c1ccc(Cl)cc1`, 112% (inactive).
As to `C[CH2][Hg][S]c1ccccc1C(=O)O`, the growth is -73.4% (active).
Under `COc1cc2c(c(OC)c1OC)-c1ccc(O)c(=O)cc1[C@@H](NC(C)=O)CC2` stands 59.9% (inactive).
As for `COc1cc(/C=C(/C)[N+](=O)[O-])ccc1O`, the growth was 79.5% (inactive) and 95.1% (inactive).
Regarding `O=[N+]([O-])c1ccc(Br)c([N+](=O)[O-])c1`, the growth was 104% (inactive).
With `[Cl][Hg][c]1ccc(Cl)s1`, the growth was 14.2% (inactive).
Take `COS(=O)(=O)c1ccccc1`: the growth is 107% (inactive).
Turning to `CC/C(=C/c1ccc(OC)cc1)[N+](=O)[O-]`, the growth was -34.5% (active).
Under `CC(Cc1ccc2c(c1)OCO2)NN` (stereo not given) stands 96.7% (inactive).
`CCCCCCCC[N+]12CN3CN(CN(C3)C1)C2`: the growth is 94.4% (inactive).
In the case of `O=C1C(=O)c2ccccc2-c2ccccc21`, the growth is -75% (active).
The same measure for `COC1CC2C=C(C)/C=C/C=C/C(=O)NC(c3ccccc3)C/C=C/CCC(O)CC(=O)C2=C1O` (stereo not given): -98% (active).
Under `COc1cc(/C=C/[N+](=O)[O-])cc(OC)c1OC` stands 40.6% (inactive); under `NC(=O)c1cc([N+](=O)[O-])c(Cl)c([N+](=O)[O-])c1Cl`, 68.3% (inactive); under `O=C(CBr)Nc1ccccc1`, 87% (inactive).
On to `Oc1c(Cl)cc(Cl)c2ccccc12.[Cu+2]`, for which the growth is 106% (inactive).
As to `CC(C)C1(NC(=O)C2CC3c4cccc5[nH]cc(c45)CC3N(C)C2)OC2(O)C3CCCN3C(=O)C(Cc3ccccc3)N2C1=O` (stereo not given), the growth was 91.4% (inactive).
For `O=[N+]([O-])c1ccc(N2CCOCC2)c2c1no[n+]2[O-]`, the growth was -41.5% (active).
For the molecule `C/C(=C\c1ccc(Cl)c(Cl)c1)[N+](=O)[O-]`, the growth was 76.3% (inactive) and 103% (inactive).
For the molecule `COc1cc(/C=C\[N+](=O)[O-])ccc1O`, the growth is 56% (inactive).
As for `COC12c3c(C)cc(O)c4c(=O)occ(c34)C(=O)C1C13COC(=O)c4c(O)cc(C)c(c41)C(=O)C2C3OC(C)=O` (stereo not given), the growth is 96.2% (inactive).
As to `O=C(O)c1cc(Cc2ccc(O)c(C(=O)O)c2)ccc1O` (tested in a mixture with another compound), the growth is 73.8% (inactive).
In the case of `O=[N+]([O-])c1cc[n+]([O-])c2ccccc12`, the growth was -65.9% (active).
The same measure for `Cn1c(O)c(N=O)c(=O)n(C)c1=O`: 109% (inactive) and 99% (inactive); for `CC1CCC2(OC1)OC1C(O)C3C4CCC5CC(OC6OC(CO)C(OC7OC(CO)C(O)C(OC8OCC(O)C(O)C8O)C7OC7OC(CO)C(O)C(OC8OC(CO)C(O)C(O)C8O)C7O)C(O)C6O)C(O)CC5(C)C4CCC3(C)C1C2C` (stereo not given): -74.8% (active); for `ClCc1ccc2ccccc2n1`: 102% (inactive).
With `O=c1[nH]c2ccccc2n1C1CCN(CCCC(c2ccc(F)cc2)c2ccc(F)cc2)CC1`, the growth was 35.8% (inactive) and 18.5% (inactive).
Regarding `O=[P+](O)c1ccccc1`, the growth is 104% (inactive).
The same measure for `COc1cc(/C=C/[N+](=O)[O-])cc(Br)c1OC`: 8.15% (active).
For the molecule `CS(=N)(=O)CCC(N)C(=O)O` (stereo not given), the growth was 99.2% (inactive).
Take `COc1ccc(/C=C\[N+](=O)[O-])cc1OC`: the growth is 92% (inactive) and 70.3% (inactive).
Regarding `COc1ccc(/C=C(\C)[N+](=O)[O-])cc1OC`, the growth is -29.7% (active).
As to `Cc1cc(C(C)(C)c2ccc(O)c(C)c2)ccc1O`, the growth was 108% (inactive).
For `CN(C)CC1(N)C(=O)NC(=O)NC1=O`, the growth is 111% (inactive).
Consider `S=C=NCCc1ccccc1`, for which the growth is -20.2% (active).
